# Measurements taken from the supplement of paper PMC8728848.
# The sample as a whole holds a higher share of the strongest signals than the screen did.
# B1: DC-SIGN (Canis lupus), XP_853402 (protein)
# chain: AGLCRPCPWKWELFQESCYFFSQTQNTWKESISACQNLRAQLVIINSTEEQKFLKSWNTRNNQRTWIGLSDHHNEGSWKWVDNTPLQLSFWKEGEPNNHGDEDCVELYSDGWNDNRCSTENFWICKKPSSPCPGPGLNDIFEAQKIEWHE
# Columns and labels:
# Test in all cases: glycan array binding signal (z-score within array); higher = stronger binding
# Conditions in all cases: glycan notation: IUPAC condensed, linker removed
# [1] = biological target: Neu5Ac(a2-6)Gal(b1-4)GlcNAc6S
# Summary of the method: (§1)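 Glycan array data came from 3228 arrays in the Consortium for Functional Glycomics database, and only arrays with an available protein sequence were kept. Glycan names were put into IUPAC-condensed notation, and columns mapping to the same glycan were averaged. The binding signal is a within-array Z-score, averaged across arrays of one protein sequence run at different concentrations or buffers and across linkers. A negative Z-score can be read as non-binding.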
# [2] = biological target: Neu5Ac(b2-6)Gal(b1-4)GlcNAc
# Summary of the method: as §1
# Neu5Gc(a2-3)Gal(b1-4)Glc = biological target: Neu5Gc(a2-3)Gal(b1-4)Glc
# Summary of the method: as §1
binder,measurement,setting,value
B1,glycan array binding signal (z-score),[1],-0.341
same,glycan array binding signal (z-score),[2],-0.361
same,glycan array binding signal (z-score),Neu5Gc(a2-3)Gal(b1-4)Glc,-0.065
